From PubChem BioAssay (NCATS) come the findings set out here.

Molecules are shown by their SMILES. Inconclusive results are not listed. The source made the active and inactive calls. Unless noted, calls follow the shape of the full dose curve.

Experiment [1] in a line: qHTS for Inhibitors of the Functional Ribonucleoprotein Complex (vRNP) of Lassa (LASV) Arenavirus: LASV Primary Screen - GLuc reporter signal (AID 1347082; calls by dose curve; tested in HEK293 reporter line; also: nearly all actives have a fitted effect of over 60% in size; also: potency is read from the fitted curve at half-maximal effect).
Experiment [2] in a line: qHTS for Inhibitors of the Functional Ribonucleoprotein Complex (vRNP) of Lassa (LASV) Arenavirus: Viability assay - alamar blue signal for LASV Primary Screen (AID 1347083; calls by dose curve; tested in HEK293 reporter line; also: nearly all actives have a fitted effect of over 80% in size; also: potency is read from the fitted curve at half-maximal effect).
The nature of experiment [3]: qHTS for Inhibitors of the Functional Ribonucleoprotein Complex (vRNP) of Lymphocytic Choriomeningitis Arenaviruses (LCMV): Viability assay - alamar blue signal for LCMV Primary Screen (AID 1347085; calls by dose curve; tested in HEK293 reporter line; also: nearly all actives have a fitted effect of over 80% in size; also: potency is read from the fitted curve at half-maximal effect). In general terms: qHTS replaces the single test concentration by a dilution series.
Experiment [4] deals with Nucleoprotein (Lymphocytic choriomeningitis virus (strain Armstrong)) (UniProt P09992). Put plainly: qHTS for Inhibitors of the Functional Ribonucleoprotein Complex (vRNP) of Lymphocytic Choriomeningitis Arenaviruses (LCMV): LCMV Primary Screen - GLuc reporter signal (AID 1347086). Also: nearly all actives have a fitted effect of over 70% in size. Also: potency is read from the fitted curve at half-maximal effect.
Sequence of Nucleoprotein (Lymphocytic choriomeningitis virus (strain Armstrong)) (P09992 whole entry, looked up): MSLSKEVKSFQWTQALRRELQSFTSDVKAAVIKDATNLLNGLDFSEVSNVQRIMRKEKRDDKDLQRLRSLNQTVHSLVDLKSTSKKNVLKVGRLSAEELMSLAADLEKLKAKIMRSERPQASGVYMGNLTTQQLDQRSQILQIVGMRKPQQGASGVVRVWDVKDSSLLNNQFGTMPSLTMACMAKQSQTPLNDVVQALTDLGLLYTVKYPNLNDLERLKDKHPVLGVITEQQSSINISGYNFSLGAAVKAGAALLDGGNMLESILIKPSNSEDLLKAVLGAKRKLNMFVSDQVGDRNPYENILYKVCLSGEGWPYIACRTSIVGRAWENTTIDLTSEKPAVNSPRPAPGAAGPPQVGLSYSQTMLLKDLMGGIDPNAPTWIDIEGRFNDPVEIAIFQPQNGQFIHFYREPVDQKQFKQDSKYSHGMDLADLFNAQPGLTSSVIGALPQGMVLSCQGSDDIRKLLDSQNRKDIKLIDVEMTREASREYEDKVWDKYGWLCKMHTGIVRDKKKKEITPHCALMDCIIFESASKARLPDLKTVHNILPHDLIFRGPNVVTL
Experiment [5] can be described thus: qHTS of pediatric cancer cell lines to identify multiple opportunities for drug repurposing: Primary screen for TC32 cells (AID 1347089; active = well fitted curve in the direction sought with a large enough effect; an effect the other way counts as inactive or inconclusive; also: nearly all actives have a fitted effect of over 60% in size). An outline of the steps:
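In the primary qHTS, MIPE compounds were tested at 11 concentrations (0.78 nM to 46 µM) and NPC compounds at 8 (0.59 nM to 46 µM) on TC32 cells for 48 h. CellTiter-Glo luminescence gave viability.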

Experiment [6] can be described thus: qHTS of pediatric cancer cell lines to identify multiple opportunities for drug repurposing: Primary screen for DAOY cells (AID 1347090; active = well fitted curve in the direction sought with a large enough effect; an effect the other way counts as inactive or inconclusive; also: series mostly up to about 46 µM; nearly all actives have a fitted effect of over 55% in size). Put shortly: (§1)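 Cell viability, CellTiter-Glo luminescence; 500-1,000 cells/well, 8- or 11-point titration, 48 h compound exposure at 37 degrees C, 5% CO2. Controls: DMSO neutral, bortezomib 2.3 µM final as positive.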
Experiment [7] can be described thus: qHTS of pediatric cancer cell lines to identify multiple opportunities for drug repurposing: Primary screen for SJ-GBM2 cells (AID 1347091; active = well fitted curve in the direction sought with a large enough effect; an effect the other way counts as inactive or inconclusive). An outline of the steps: as §1
A short description of experiment [8]: qHTS of pediatric cancer cell lines to identify multiple opportunities for drug repurposing: Primary screen for A673 cells (AID 1347092; active = well fitted curve in the direction sought with a large enough effect; an effect the other way counts as inactive or inconclusive; also: nearly all actives have a fitted effect of over 45% in size). An outline of the steps:
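48 h compound exposure, A673, 500-1,000 cells/well, 37 degrees C/5% CO2. MIPE: 11-point, 0.78 nM-46 µM; NPC: 8-point, 0.59 nM-46 µM (final). Readout CellTiter-Glo luminescence after 15 min RT.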

Experiment [9] is described as follows: qHTS of pediatric cancer cell lines to identify multiple opportunities for drug repurposing: Primary screen for SK-N-MC cells (AID 1347093; active = well fitted curve in the direction sought with a large enough effect; an effect the other way counts as inactive or inconclusive; also: series mostly up to about 46 µM). Put shortly: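 Metabolically active cells were quantified by ATP-dependent luminescence (CellTiter-Glo, 15 min at room temperature) following 48 h treatment. Cells had been plated at 500-1,000 per well and settled for 5 h beforehand.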

Experiment [10] in a line: qHTS of pediatric cancer cell lines to identify multiple opportunities for drug repurposing: Primary screen for BT-37 cells (AID 1347094; active = well fitted curve in the direction sought with a large enough effect; an effect the other way counts as inactive or inconclusive; also: series mostly up to about 57 µM). Put shortly: (§2)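 Phenotypic viability qHTS, 48 h compound exposure, CellTiter-Glo luminescence read-out; multi-concentration dosing so that potency and efficacy derive directly from the primary screen's curves.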
The nature of experiment [11]: qHTS of pediatric cancer cell lines to identify multiple opportunities for drug repurposing: Primary screen for NB-EBc1 cells (AID 1347095; active = well fitted curve in the direction sought with a large enough effect; an effect the other way counts as inactive or inconclusive). An outline of the steps: as §2
Experiment [12] can be described thus: qHTS of pediatric cancer cell lines to identify multiple opportunities for drug repurposing: Primary screen for U-2 OS cells (AID 1347096; active = well fitted curve in the direction sought with a large enough effect; an effect the other way counts as inactive or inconclusive; also: nearly all actives have a fitted effect of over 50% in size). An outline of the steps: (§3)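 Cells (500-1,000/well) rested 5 h, then received compounds for 48 h; metabolically active cells were measured by CellTiter-Glo luminescence. Final concentrations spanned up to 46 µM (MIPE, 11-point) or 0.59 nM-46 µM (NPC, 8-point) in primary screens, 11-point in follow-ups.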

Experiment [13] is described as follows: qHTS of pediatric cancer cell lines to identify multiple opportunities for drug repurposing: Primary screen for Saos-2 cells (AID 1347097; active = well fitted curve in the direction sought with a large enough effect; an effect the other way counts as inactive or inconclusive; also: nearly all actives have a fitted effect of over 40% in size). An outline of the steps: as §2
Experiment [14] in a line: qHTS of pediatric cancer cell lines to identify multiple opportunities for drug repurposing: Primary screen for SK-N-SH cells (AID 1347098; active = well fitted curve in the direction sought with a large enough effect; an effect the other way counts as inactive or inconclusive; also: nearly all actives have a fitted effect of over 65% in size). Put shortly: as §3
Experiment [15] is described as follows: qHTS of pediatric cancer cell lines to identify multiple opportunities for drug repurposing: Primary screen for NB1643 cells (AID 1347099; active = well fitted curve in the direction sought with a large enough effect; an effect the other way counts as inactive or inconclusive; also: nearly all actives have a fitted effect of over 50% in size). An outline of the steps: as §2
Experiment [16] is described as follows: qHTS of pediatric cancer cell lines to identify multiple opportunities for drug repurposing: Primary screen for LAN-5 cells (AID 1347100; active = well fitted curve in the direction sought with a large enough effect; an effect the other way counts as inactive or inconclusive). An outline of the steps:
as §3

A short description of experiment [17]: qHTS of pediatric cancer cell lines to identify multiple opportunities for drug repurposing: Primary screen for BT-12 cells (AID 1347101; active = well fitted curve in the direction sought with a large enough effect; an effect the other way counts as inactive or inconclusive; also: nearly all actives have a fitted effect of over 25% in size). An outline of the steps:
as §3

Experiment [18] can be described thus: qHTS of pediatric cancer cell lines to identify multiple opportunities for drug repurposing: Primary screen for Rh18 cells (AID 1347102; active = well fitted curve in the direction sought with a large enough effect; an effect the other way counts as inactive or inconclusive; also: nearly all actives have a fitted effect of over 65% in size). Put shortly: as §3
The nature of experiment [19]: qHTS of pediatric cancer cell lines to identify multiple opportunities for drug repurposing: Primary screen for OHS-50 cells (AID 1347103; active = well fitted curve in the direction sought with a large enough effect; an effect the other way counts as inactive or inconclusive; also: nearly all actives have a fitted effect of over 40% in size). Put shortly:
as §3

As to `c1ccc2[nH]ccc2c1`, the Potency result in experiment [1], in [2], in [3] and in experiment [4] was “inactive” each time.

For `O=C(O)CC(O)C(=O)O` (configuration not stated), the Potency entry in experiment [1], in experiment [2], in experiment [3] and in experiment [4] was “inactive” each time.

Take `Cc1cc(-c2ccccc2)nnc1NCCN1CCOCC1`: the Potency entry in experiment [1], in [2], in experiment [3] and in experiment [4] was “inactive” throughout.

In the case of `Clc1ccc(-c2nc3sccn3c2C=NOCc2ccc(Cl)c(Cl)c2)cc1`, the Potency result in experiment [1], in [2], in [3] and in [4] was “inactive” each time.

With `CCC(C)(Oc1ccc(C2(c3ccc(OC(C)(CC)C(=O)O)cc3)CCCCC2)cc1)C(=O)O` (configuration not stated), the Potency result in [1], in experiment [2], in [3] and in experiment [4] was “inactive” each time.

For `COc1ncnc(NS(=O)(=O)c2ccc(N)cc2)c1OC`, the Potency result in [1], in [2], in [3] and in [4] was “inactive” each time.

As to `Brc1ccccc1-c1ccccc1`, the Potency entry in experiment [1], in experiment [2], in experiment [3] and in experiment [4] was “inactive” in each case.

For `CCOc1cc(NC(C)=O)ccc1C(=O)OC`, the Potency result in experiment [1], in experiment [2], in experiment [3] and in experiment [4] was “inactive” each time.

As to `CC[C@@H]1C(=O)N(C)c2cnc(Nc3ccc(C(=O)NC4CCN(C)CC4)cc3OC)nc2N1C1CCCC1`, the Potency in experiment [1] was 76.9 nM (active); in experiment [2] it was 48.5 nM (active); in [3], 153 nM (active); in experiment [4], 30.6 nM (active).

For the compound `O=C(NC1CCNCC1)c1[nH]ncc1NC(=O)c1c(Cl)cccc1Cl`, the Potency in experiment [1] is 3430 nM (active); in experiment [2], 769 nM (active); in [3], 968 nM (active); in experiment [4] it was 1930 nM (active).

Turning to `CCCCC(CC)COC(=O)/C=C/c1ccc(OC)cc1` (configuration not stated), the Potency entry in experiment [1], in experiment [2], in experiment [3] and in experiment [4] was “inactive” in each case.

On to `CC(=O)N[C@@H](CCC(N)=O)C(=O)O`, for which the Potency result in experiment [1], in experiment [2], in [3] and in experiment [4] was “inactive” in each case.

With `Cc1cccc(C)c1NC(=O)c1ccccc1C(=O)O`, the Potency entry in [1], in experiment [2], in experiment [3] and in [4] was “inactive” throughout.

As for `CC(C)OC(=O)c1cc(C(=O)OC(C)C)cc([N+](=O)[O-])c1`, the Potency result in [1], in [2], in experiment [3] and in [4] was “inactive” in each case.

As for `NC(=O)c1ccc(-c2nc(-c3ccc4c(c3)OCO4)c(-c3ccccn3)[nH]2)cc1`, the Potency entry in experiment [1], in experiment [2], in experiment [3] and in experiment [4] was “inactive” in each case.

In the case of `Nc1ccccc1N`, the Potency result in [1], in experiment [2], in experiment [3] and in experiment [4] was “inactive” each time.

For `CCCCC/C(C=O)=C\c1ccccc1`, the Potency entry in experiment [1], in [2], in [3] and in [4] was “inactive” throughout.

As to `CC[C@@H]1C(=O)OC[C@@H]1Cc1cncn1C`, the Potency entry in [1], in experiment [2], in experiment [3] and in [4] was “inactive” in each case.

In the case of `CCNC(=O)c1noc(-c2cc(C(C)C)c(O)cc2O)c1-c1ccc(CN2CCOCC2)cc1`, the Potency in experiment [1] was 611 nM (active); in [2], 273 nM (active); in experiment [3] it was 544 nM (active); in experiment [4], 306 nM (active).

For the compound `COc1cc2ncnc(-n3nc(-c4ccccn4)nc3N)c2cc1OC`, the Potency is 13700 nM (active) in experiment [1], 19300 nM (active) in [2], 7690 nM (active) in experiment [3] and 2430 nM (active) in [4].

Regarding `C[C@@H]1CN(c2c(F)c(N)c3c(=O)c(C(=O)O)cn(C4CC4)c3c2F)C[C@H](C)N1`, the Potency entry in [1], in [2], in [3] and in experiment [4] was “inactive” in each case.

With `COc1ccc(CCN(C)CCCOc2ccc(S(=O)(=O)c3[nH]c4ccccc4c3C(C)C)cc2)cc1OC`, the Potency entry in experiment [1], in [2], in experiment [3] and in experiment [4] was “inactive” throughout.

As to `NC(CO)C(=O)NNCc1ccc(O)c(O)c1O` (configuration not stated), the Potency entry in experiment [1], in experiment [2], in experiment [3] and in [4] was “inactive” throughout.

With `C=C1C(=CC=C2CCC[C@]3(C)[C@@H]([C@H](C)C=C[C@H](C)C(C)C)CC[C@@H]23)C[C@@H](O)C[C@@H]1O`, the Potency entry in experiment [1] and in experiment [4] was “inactive” each time. Also, the Potency in experiment [2] and in experiment [3] was 13700 nM (active) each time.

As for `CCN1CCN(c2cc3c(cc2F)c(=O)c(C(=O)O)cn3C2CC2)CC1`, the Potency entry in [1], in [2], in experiment [3] and in [4] was “inactive” throughout.

Take `CC(=O)OCC(=O)[C@@]1(O)[C@H](C)C[C@H]2[C@@H]3C=C(C)C4=Cc5c(cnn5-c5ccccc5)C[C@]4(C)[C@@H]3[C@@H](O)C[C@@]21C`: the Potency result in [1], in [2], in experiment [3] and in [4] was “inactive” each time.

With `CCN(c1ccccc1)c1cc(NC)[n+](C)c(C)n1`, the Potency entry in experiment [1], in experiment [2], in experiment [3] and in [4] was “inactive” in each case.

In the case of `CCC=CC[C@H]1C(=O)CC[C@@H]1CC(=O)OC`, the Potency result in [1], in experiment [2], in [3] and in experiment [4] was “inactive” in each case.

Turning to `CN1C(=O)C(Cc2c[nH]c3ccccc23)NC1=S` (configuration not stated), the Potency entry in experiment [1], in experiment [2], in experiment [3] and in [4] was “inactive” each time.

Consider `O=c1cc(CN2CCOCC2)occ1OCCCCCSc1ccnc2cc(C(F)(F)F)ccc12`, for which the Potency was 21700 nM (active) in experiment [1], 1930 nM (active) in experiment [2], 273 nM (active) in [3] and 1220 nM (active) in experiment [4].

Turning to `Cc1ccc(C(=O)Nc2cccc(C(F)(F)F)c2)cc1-c1ccc2nc(NCCN3CCOCC3)ncc2c1`, the Potency in [1] was 10900 nM (active); in experiment [2] it was 13700 nM (active); in experiment [3] it was 19300 nM (active); in experiment [4] it was 12200 nM (active).

As for `C=C1C(=CC=C2CCCC3(C)[C@@H]([C@H](C)C=CC=CC(O)(CC)CC)CC[C@@H]23)C[C@@H](O)C[C@@H]1O` (some centres not stated), the Potency entry in experiment [1], in experiment [2], in experiment [3] and in experiment [4] was “inactive” throughout.

For the compound `Cn1c(=O)n(-c2ccc(C(C)(C)C#N)cc2)c2c3cc(-c4cnc5ccccc5c4)ccc3ncc21`, the Potency in [1] is 38.5 nM (active); in [2], 34.3 nM (active); in experiment [3], 61.1 nM (active); in experiment [4], 68.5 nM (active).

As for `CC(=O)N[C@@H](Cc1ccc(O)cc1)C(=O)O`, the Potency result in [1], in experiment [2], in [3] and in experiment [4] was “inactive” each time.

Turning to `O=C(O)C(Cl)Cl`, the Potency result in experiment [1], in [2], in [3], in experiment [4], in experiment [5] and in experiment [6] was “inactive” throughout. Besides, the Potency result in [7], in experiment [8], in experiment [9], in [10], in [11] and in [12] was “inactive” throughout. Besides, the Potency result in experiment [13], in experiment [14], in experiment [15], in experiment [16], in experiment [17] and in experiment [18] was “inactive” throughout. Moreover, the Potency entry in experiment [19] was “inactive”.

Regarding `CN1CC[C@@H](c2c(O)cc(O)c3c(=O)cc(-c4ccccc4Cl)oc23)[C@@H](O)C1`, the Potency in [1] was 544 nM (active); in experiment [2] it was 137 nM (active); in experiment [3], 217 nM (active); in [4] it was 344 nM (active).

For the compound `CN(C)C1CCN(C(=O)c2ccc(NC(=O)Nc3nc(N4CCOCC4)nc(N4CCOCC4)n3)cc2)CC1`, the Potency in [1] is 243 nM (active); in experiment [2], 68.5 nM (active); in experiment [3], 61.1 nM (active); in experiment [4], 96.8 nM (active).

Take `C[C@]12CC[C@H](O)CC1=CC[C@@H]1[C@H]2CC[C@]2(C)C(c3cccnc3)=CC[C@H]12`: the Potency entry in experiment [1], in experiment [2], in experiment [3] and in experiment [4] was “inactive” each time.
